# Whole data set: some 25,000 sequences, median “ln(normalized median fluorescence intensity)” near 7.1, cut for the highest 2% near 10. This excerpt belongs to a sample that is enriched for the highest values.
# Test system: PfSIP2 AP2 domain 1 (GST-tagged)
# Test: gcPBM binding intensity (ln(normalized median fluorescence intensity)); higher = stronger DNA binding
# Procedure, shortened: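 After 1 h on an Agilent 4 × 180k array of primer-extended double-stranded 36-bp intergenic genomic probes and negative controls, bound GST-tagged P. falciparum DNA-binding domains were detected with Alexa488 anti-GST antibody and scanned at 488 nm. The domains had been expressed in E. coli, and binding took place in 1× PBS with 1% milk, 0.2 mg/ml BSA, 0.5% salmon testes DNA and 0.03% Triton X-100. Binding intensity is the highest Masliner-normalised natural-log median intensity across replicate spots of either probe orientation.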
row,Sequence,gcPBM binding intensity (ln)
1,AAGGATTATTTTAATCGTACATGTGTAAATAATATA [XGTACX_site6177],6.98
2,AAAAAATAAGATTGTACACACATAAATTCTTTGTCA [CACACA_site2089],6.85
3,TACTTTTATATGAATACACACAGGAATATAAATATG [CACACA_site7647],7.2
4,AGGATAACATACAAAAGTACATAAAACTAAAAAAAC [XGTACX_site26],7.32
5,GTATAATTATGTGCACGTACATATTTTATTATATAT [XGTACX_site8586],9.21
6,TATATTAACAAAATGGTGCAATAATTTCTATATTGT [GTGCAC_site9430],9.87
7,ATTCTAAATATCAGTGCACACATTTCTACGCAAAGT [CACACA_site474],9.9
8,ATTTTGTGTAGTGATGCATGTTATATATATATTTGA [TGCATGCA_site422],7.33
9,AAAAAAAAAAAAAAAGTGCATTAATAAATTTTAATA,9.57
10,AAAAAAAAATATAACAGTACATAAACATATGAATAT [XGTACX_site7093],6.91
11,TTATTTAAAAAATTTTTAAATATACAAAAAAAAAAA [TGCATGCA_negctrl_site464],6.88
12,AAAAAGAATAAATAAATAAATAAATATATATATATA [GTGCAC_negctrl_site584],9.47
13,TTTTATTATATGGAGGTGCATATATAATAATATAAT [GTGCAC_site9477],11
14,AATAATAAAGTGAACACACACATATAATATATATAT [CACACA_site4143],8.41
15,GTAATATTAAAATATACACACATAGAATATATATAT [CACACA_site4391],8.8
16,TGTATATGTGAAGCAAGGGATGCGGCAGACATAACA [CACACA_negctrl_site1339],7.07
17,CATAAGAAAATAAAAACATGCACATAAGAAATATAC [TGCATGCA_site842],7.97
18,ACAAATATGAGAAATTGTACATATAATAAAATAGTA [XGTACX_site2573],6.93
19,ATATATAAATATAGCATACACACAAAAAAATAAAAT [CACACA_site2332],7.11
20,AACCAAACAAATAAACGTACAAACATTACATATATT [XGTACX_site2265],7.05
21,TTAATTTATAAAAACACACACAGGTAAAAAGGTGCA [CACACA_site1177],9.31
22,ACACATGTATTTGGTGCATGTTGTTAAAAAAATATT [TGCATGCA_site795],10.8
23,ATAAATTTTTAAAAATATGAATTATGTAATTTGTGA [CACACA_negctrl_site1621],6.92
24,AAGTAGTGTTAATACTGTACTTATATTTTTTATTAT [XGTACX_site8264],6.92
